# Y pestis TopoI = Y. pestis Topo-I inhibition via cleavage products; Y. pestis Topo-I cleavage product accumulation, plate reader; activity, % at 10 µM; 360,000 compounds, 0.064% hits; AID 504884; in the data active means activity above about 50%, passing the limit was not always enough
# SARS 3CLpro inh = SARS-CoV 3CLpro protease inhibition; P0C6X7; recombinant SARS-CoV 3CLpro, quenched FRET peptide cleavage; inhibition, % at 6 µM; 290,000 compounds, 0.14% hits; AID 1706; in the data active means inhibition above about 12%
# MazF activator = activators of E. coli MazEF toxin-antitoxin RNase; FAM/BHQ RNA-DNA oligo cleavage fluorescence, 5 h; activation, % at 20 µM; 350,000 compounds, 0.32% hits; in the data active means activation above about 50%
# Target sequence (P0AE70 whole entry, looked up): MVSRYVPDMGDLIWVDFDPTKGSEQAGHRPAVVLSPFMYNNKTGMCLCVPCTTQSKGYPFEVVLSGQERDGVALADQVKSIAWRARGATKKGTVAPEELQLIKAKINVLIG
# SSB-PriA inh = inhibitors of Klebsiella pneumoniae PriA binding to SSB C-terminal tail. AlphaScreen SSBct-PriA binding, biotinylated peptide. inhibition, % at 33 µM. 430,000 compounds, 0.6% hits. AID 1272365; in the data active means inhibition mostly above about 37%, no sharp cut-off; inactive means mostly below about 20%;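 further: plate controls were negative control peptide for no effect and reference peptide for full effect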
# Starred values were filed as active, the others as inactive; i = inactive; · = no result given; + = active, no number; ! = a repeat was not active. This is a sample that favours compounds with a hit; in the whole collection about 0.9% have one here.
SMILES,Y pestis TopoI,SARS 3CLpro inh,MazF activator,SSB-PriA inh
CN(C)CCN(C(=O)c1ccccc1[N+](=O)[O-])c1nc2ccc(Br)cc2s1,·,·,·,47*
O=c1cc(-c2ccccc2)[nH]n1-c1nc2ccccc2[nH]1,-12,-3,-1,69*
COCc1ccc(O)c2ncccc12,-9,-4,-3,94*
Cc1ccc(S(=O)(=O)CCC(=O)Nc2nc(-c3ccccn3)cs2)cc1,2,·,4,-1
O=C(O)c1ccc(-c2ccc(C=c3sc4nc5ccccc5n4c3=O)o2)cc1Cl,·,·,·,-6
CC[C@H](Sc1ccc2nnc(-c3cccnc3)n2n1)C(=O)O,·,·,·,-17
Cc1cc(C)n2nc(C(=O)NC(c3cccnc3)C3CCOCC3)nc2n1 (configuration not stated),·,·,·,-6
CCOc1ccc(C=Nc2cccc3ncccc23)cc1,1,3,6,77*
COCCNC(=O)c1c(NC(=O)c2ccc(OC)cc2)sc2ccccc2c1=O,·,·,·,5
Cc1ccc(-c2ccc(N3CCN(S(=O)(=O)c4cccnc4)CC3)nn2)c(C)c1,·,·,·,0
O=C(c1cc(Br)c(Br)s1)N1CCN(C/C=C/c2ccccc2)CC1,58*,-1,-6,9
Oc1ccc2ccccc2c1C=Nc1cc(C(F)(F)F)ccc1N1CCCC1,-5,1,+,-11
CCOC(=O)C=c1sc(=Cc2ccccc2C)c(=O)n1CC(=O)NCc1ccc2c(c1)OCO2,·,·,·,-6
Cc1ccc(C)c(OCCn2cc(/C=C(\C#N)C(=O)NCC3CCCO3)c3ccccc32)c1 (configuration not stated),32,10,-37,-18
O=C(CC(c1ccccc1)c1ccccc1)NC1CC(O)C(CO)C1 (configuration not stated),·,·,·,-14
Oc1cc(-c2ccncc2)cc2cccnc12,7,·,3,55*
Cc1ccc(/C(N)=N/OC(=O)N2c3ccccc3Sc3ccccc32)cc1,-8,-9,-2,·
Cc1ccc(C(=O)N2CCN(c3ccc(-n4cccn4)nn3)CC2)cc1C,·,·,·,-3
O=C(CSc1nnc(CNC(=O)c2ccccc2C(F)(F)F)n1-c1ccc([N+](=O)[O-])cc1)Nc1nccs1,·,·,·,11
CSc1ccccc1OCc1cc(C(=O)N2CCc3[nH]cnc3C2c2ccccn2)no1 (configuration not stated),34,0,4,52*
c1ccc(-c2nc(NC3CCCC3)c3ccccc3n2)nc1,·,·,·,120*
CC(=O)/C(=N/Nc1ccccc1[N+](=O)[O-])N1CCCc2ccccc21,-6,3,9,·
CS(=O)(=O)N1CCCC(c2nnc(-c3ccc4c(c3)OCO4)o2)C1 (configuration not stated),·,·,·,-10
CCOc1ccc(N2C(=O)CC(N3CCN(c4ccc(C(=O)c5ccncc5)cc4)CC3)C2=O)cc1 (configuration not stated),82*,-3,-10,-9
Cc1ccc(NC(=O)NCc2ccc3c(c2)OCO3)cc1C,2,0,-8,4
SMILES,Y pestis TopoI,SARS 3CLpro inh,MazF activator,SSB-PriA inh
CCSc1nnc(NC(=O)CN2C(=O)N(C)C3(CCCCC3)C2=O)s1,7,·,6,-5
CN1CCCc2cc(CCNC(=O)Cc3cccs3)ccc21,·,·,·,42
O=C(NCc1cncc(-c2cccs2)c1)c1cnn(-c2ccccc2)n1,·,·,·,-10
NC(=O)N/N=C/c1ccc(-c2ccc([N+](=O)[O-])cc2)o1,-3,2,5,i
c1ccc(-c2c(-c3ccccc3)n(Cc3ccco3)c3ncnc(NCCCn4ccnc4)c23)cc1,26,0,2,52*
CCn1c2ccc(F)cc2c2nc3ccccc3nc21,10,0,1,-24
CCOc1ccc(-n2c(SCC(=O)Nc3nc(C)cs3)nnc2-c2c[nH]c3ccccc23)cc1,·,·,·,-12
COc1cccc2c1C(=N)c1c(O)c3c(c(O)c1C2=O)CC(O)(C(C)=O)CC3OC1CC(N)C(O)C(C)O1 (configuration not stated),231*,·,-30,85*
COCCCNC(=O)Cn1cc(/C=C2\C(=O)NC(=O)N(c3ccccc3F)C2=O)c2ccccc21,3,5,-503,-1
COc1ccc2c(c1)S/C(=C\C(=O)c1ccncc1)N2C,1,-3,141*,-10
O=c1c(-c2ccc(Cl)cc2)coc2c3c(ccc12)OCN(c1cccnc1)C3,·,·,·,4
CSc1ccc(CNC(=O)CSc2nccn2-c2cccc(C(=O)NCc3ccco3)c2)cc1,·,·,·,46*
CC(=O)Oc1cccc2c1C(=O)c1c(OC(C)=O)cc(C(=O)O)cc1C2=O,8,-9,257*,-1
Cc1ccc2c(c1)c1c(n2CC(O)CNC2CCCC2)CCCC1 (configuration not stated),-15,1,21,33
O=C(Nc1nc(-c2ccccn2)cs1)c1ccc(-n2cnnn2)cc1,·,·,·,48
O=c1[nH]c2ccccc2nc1/C=C/c1ccc(F)cc1,4,-1,849*,-9
Cc1ccc(C(C)C)cc1OCCOCCN1CCCC1,-10,0,92*,-13
Cn1nc(C(=O)Nc2nc(-c3ccccn3)cs2)c2ccccc2c1=O,1,·,14,43*
O=c1c2[nH]c3ccc(Br)cc3c2ncn1CCCn1ccnc1,1,2,3,61*
O=C(Cc1cccs1)NCC1(O)CCc2ccccc2C1 (configuration not stated),·,·,·,-2
Cc1ccc(S(=O)(=O)NCCc2ccc3c(c2)CCCN3C)cc1Cl,·,·,·,38*
O=C(NC1CCCC1)c1cnn2c(C(F)(F)F)cc(-c3ccc4c(c3)OCO4)nc12,3,4,76*,-3
Clc1ccc(OCc2nc(-c3ccccn3)n[nH]2)cc1,7,-7,-20,64*
COc1cccc2c(C)nc(Nc3nc(CSc4nnc(C)s4)cc(=O)[nH]3)nc12,16,-7,62*,-15
Cc1c(C=NNC(=O)c2ccc(Br)cc2)c2ccccn2c1C(=O)c1ccncc1,6,·,59*,11
SMILES,Y pestis TopoI,SARS 3CLpro inh,MazF activator,SSB-PriA inh
O=C1N=C(N2CCOCC2)S/C1=C\c1ccc(-c2ccccc2Cl)o1,0,2,61*,-11
COc1cccc(-c2noc(Cn3nc(C(=O)O)c4ccccc4c3=O)n2)c1,54*,-1,6,-11
Clc1cc2cccnc2c2ncccc12,5,·,-16,99*
CCOC(=O)c1c(C)n(Cc2ccccc2)c2ccc(OCC(O)Cn3nc(C)nc3C)cc12 (configuration not stated),34,-2,0,104*
O=C(Nc1cc(Sc2ccccn2)cc([N+](=O)[O-])c1)c1cccc(F)c1,-21,6,52*,10
Cc1ccsc1C(=O)Nc1nnc(-c2ccco2)o1,-7,3,5,50*
Cc1c(N=Cc2cc3ccccc3nc2Cl)c(=O)n(-c2ccccc2)n1C,·,·,·,-11
N#CC1=C2N=C(N)c3c(sc4c3CCCCC4)N2C2=C(C(=O)CCC2)C1c1ccccc1 (configuration not stated),-3,-6,8,44*
O=C(COc1ccccc1)N1c2ccccc2Sc2ccccc21,3,0,-14,-12
CCOC(=O)C1=C2NC(=O)c3ccccc3N2C(=O)C1,0,4,132*,-4
O=C(/C=C/c1cc(Br)ccc1F)Nc1cccnc1,-3,-2,-3,2
CC1Cc2ccccc2N1C(=O)CCn1cnc2c(cnn2-c2ccc(F)cc2)c1=O (configuration not stated),·,·,·,-8
O=C(Nc1ccc2nc(-c3ccccc3)[nH]c2c1)c1ccco1,4,-2,5,3
CCCN1CCCc2cc(CCNS(=O)(=O)CCc3ccccc3)ccc21,·,·,·,71*
CCCN1C(=O)C(C)(C)COc2ccc(NC(=O)COCC)cc21,·,·,·,20
[O-][N+]1=c2ccc(Nc3ccccc3)cc2=NC12CCCCC2,-3,4,0,57*
CCOC(=O)/C=c1\s/c(=C\c2c(OC)ccc3ccccc23)c(=O)n1CC(=O)NCC1CCCO1 (configuration not stated),7,5,+,·
Cc1cc2cc(CNC(=O)Cc3ccc(Cl)cc3)ccc2n1C,·,·,·,6
O=[N+]([O-])c1cc(Cl)c(O)c2ncccc12,4,9,-3,86*!
CSc1ccccc1C(=O)Nc1nc(-c2ccccn2)cs1,·,·,·,106*

# Compound activity: PubChem BioAssay, several laboratories
